Experimental findings from ChEMBL document CHEMBL4513146, “CO-ADD screening of Karazin Kharkiv National University (Ukraine) compounds” are described below.

One assay relates to Klebsiella pneumoniae. The conditions noted are these: Concentration 32 ug.mL-1;; ASSAY_TEST Inhibition of Bacterial Growth; detection method Absorption (OD600); MEDIA CAMHB; plate type 384well; NBS; CORNING #3640; time 18 hr.
Another assay relates to Candida albicans. Conditions: Concentration 32 ug.mL-1; ASSAY_TEST Inhibition of Fungal Growth; detection method Absorption (OD530).
The test system of a further assay is Cryptococcus neoformans. The conditions noted are these: Concentration 32 ug.mL-1; ASSAY_TEST Inhibition of Fungal Growth; detection method Resazurin; Absorption (OD600-OD570); plate type 384well; NBS; CORNING #3640.

Measured potencies and affinities stand elsewhere.

Usually Inhibition stands for the drop in the measured response relative to a control, in per cent.

As to `CCOC(=O)c1ccccc1NC(=O)Cn1nc2ccc(C(=O)Nc3ccc(OC)cc3)cn2c1=O`, the Inhibition was -1.54% with Klebsiella pneumoniae, 25.24% with Candida albicans and -9.29% with Cryptococcus neoformans.

As to `COc1ccccc1NC(=O)Cn1nc2c(SC3CCCCC3)nccn2c1=O`, the Inhibition in the assay on Klebsiella pneumoniae is listed as -0.89%; in the assay with Candida albicans, 12.37%; in the assay on Cryptococcus neoformans it was -26.18%.

Regarding `COc1ccc(NC(=O)Cn2nc3nc(N4CCOCC4)ccn3c2=O)cc1F`, the figures for the Inhibition in the assay on Klebsiella pneumoniae, with Candida albicans and in the assay on Cryptococcus neoformans were 8.85%, 5.37% and -8.95%, respectively.

On to `COc1ccc(NC(=O)Cn2nc3c(SC4CCCCC4)nccn3c2=O)cc1OC`, for which the Inhibition in the assay with Klebsiella pneumoniae is 12.09%; in the assay with Candida albicans it was -2.05%; in the assay with Cryptococcus neoformans, -22.51%.

Turning to `CCOc1ccc(-n2ccn3c(SCC(=O)Nc4ccc(F)cc4F)nnc3c2=O)cc1`, the Inhibition in the assay on Klebsiella pneumoniae is reported as 15.47%; with Candida albicans, 3.41%; in the assay with Cryptococcus neoformans it was -5.09%.

As for `O=c1n(Cc2cccc(C(F)(F)F)c2)nc2c(S(=O)(=O)N3CCCCC3)cccn12`, the Inhibition in the assay on Klebsiella pneumoniae was 6.48%; in the assay on Candida albicans, 1.28%; with Cryptococcus neoformans it was -8.66%.

With `CCC(C)NC(=O)Cn1nc2n(CC(C)C)c(=O)c3ccc(C(=O)NC4CCCCC4)cc3n2c1=O` (stereo not given), the figures for the Inhibition in the assay with Klebsiella pneumoniae, in the assay on Candida albicans and in the assay with Cryptococcus neoformans were 0.48%, -1.97% and -14.64%, respectively.

In the case of `Cc1ccc(-c2ccc3nn(CC(=O)Nc4ccc(C(C)C)cc4)c(=O)n3n2)cc1C`, the Inhibition in the assay with Klebsiella pneumoniae is given as 2.75%; in the assay with Candida albicans, 3.46%; in the assay on Cryptococcus neoformans it was -11.72%.

On to `COc1ccc(-c2cc3c4nn(CC(=O)Nc5ccc(F)cc5)c(=O)n4ccn3n2)cc1`, for which the Inhibition is given as 1.02% in the assay on Klebsiella pneumoniae, 15.17% in the assay with Candida albicans and -16.6% in the assay with Cryptococcus neoformans.

As for `O=C(Cn1nc2ccc(-c3ccc(Cl)cc3)nn2c1=O)NC1CCCC1`, the Inhibition is 16.69% in the assay on Klebsiella pneumoniae, 1.09% with Candida albicans and -13.05% in the assay with Cryptococcus neoformans.

As to `CCOC(=O)c1ccc(NC(=O)Cn2nc3ccc(Sc4ccccc4)nn3c2=O)cc1`, the Inhibition in the assay on Klebsiella pneumoniae is 5.75%; in the assay with Candida albicans, 4.06%; in the assay with Cryptococcus neoformans, -9.53%.

Take `Cc1ccc(Sc2nccn3c(=O)n(CC(=O)Nc4ccccc4Br)nc23)c(C)c1`: the Inhibition in the assay on Klebsiella pneumoniae was 1.33%; in the assay on Candida albicans, 1.01%; in the assay with Cryptococcus neoformans, -20.06%.

Regarding `COc1ccc(-c2cc3c4nn(CC(=O)Nc5ccc(C)c(F)c5)c(=O)n4ccn3n2)cc1`, the values for the Inhibition with Klebsiella pneumoniae, in the assay with Candida albicans and in the assay with Cryptococcus neoformans were 3.92%, 28.75% and -7.43%, respectively.

Take `COC(=O)c1cccc(NC(=O)Cn2nc3c(Oc4ccccc4)nccn3c2=O)c1`: the Inhibition is recorded as 3.42% with Klebsiella pneumoniae, 3.07% with Candida albicans and -9.43% in the assay on Cryptococcus neoformans.

For the compound `COc1ccc(NC(=O)Cn2nc3c4cc(-c5ccc(C)cc5)nn4ccn3c2=O)c(OC)c1`, the Inhibition in the assay on Klebsiella pneumoniae is recorded as 9.2%; in the assay on Candida albicans, 7.88%; in the assay on Cryptococcus neoformans, -29.92%.

`O=C(Cn1nc2c(SC3CCCCC3)nccn2c1=O)N1CCN(c2ccc(F)cc2)CC1`: the Inhibition in the assay with Klebsiella pneumoniae is 10.98%; in the assay with Candida albicans, 0.3%; in the assay with Cryptococcus neoformans, -4.89%.

In the case of `COc1cccc(-n2ccn3c(SCC(=O)c4ccc(F)cc4)nnc3c2=O)c1`, the Inhibition is 12.25% in the assay with Klebsiella pneumoniae, 2.59% with Candida albicans and -11.08% in the assay with Cryptococcus neoformans.

`CC(=O)c1ccc(NC(=O)Cn2c(=O)c3nnc(C(C)C)n3c3ccccc32)cc1`: the Inhibition is reported as 9.51% in the assay with Klebsiella pneumoniae, 0.56% in the assay with Candida albicans and -14.82% in the assay with Cryptococcus neoformans.

Regarding `Cc1ccc(-c2cc3c4nn(CC(=O)Nc5ccccc5Br)c(=O)n4ccn3n2)cc1C`, the Inhibition in the assay on Klebsiella pneumoniae was 18.24%; with Candida albicans, -0.22%; in the assay with Cryptococcus neoformans, -11.06%.

On to `COc1cccc(-n2ccn3c(SCc4c(F)cccc4Cl)nnc3c2=O)c1`, for which the Inhibition was 6.32% with Klebsiella pneumoniae, 2.64% with Candida albicans and -10.15% in the assay on Cryptococcus neoformans.

Take `COc1cc(NC(=O)CSc2nnc3c(=O)n(-c4ccc(C)c(C)c4)ccn23)cc(OC)c1`: the Inhibition is recorded as 2.77% with Klebsiella pneumoniae, 1.66% in the assay with Candida albicans and -9.37% with Cryptococcus neoformans.

In the case of `Cc1cc(C)cc(N(Cc2cc(C)ccc2C)S(=O)(=O)c2cccn3c(C)nnc23)c1`, the Inhibition in the assay with Klebsiella pneumoniae was 4.69%; with Candida albicans, 1.02%; in the assay with Cryptococcus neoformans, -8.76%.

Turning to `Cc1nnc2c(S(=O)(=O)N(Cc3ccccc3F)c3cc(F)cc(F)c3)cccn12`, the Inhibition is recorded as 1.21% with Klebsiella pneumoniae, 0.25% in the assay with Candida albicans and -4.37% with Cryptococcus neoformans.

Take `O=S(=O)(Nc1ccc2c(c1)OCCO2)c1ccc2nncn2c1`: the values for the Inhibition in the assay on Klebsiella pneumoniae, with Candida albicans and in the assay with Cryptococcus neoformans were 12.24%, 2.83% and -7.84%, respectively.

For the compound `O=S(=O)(c1ccc2nncn2c1)N(Cc1ccc(F)cc1)c1ccc(F)c(F)c1`, the Inhibition was 5.64% in the assay with Klebsiella pneumoniae, 2.31% with Candida albicans and -6.65% in the assay on Cryptococcus neoformans.

For `COc1ccc(CNC(=O)Cn2nc3c(N4CCN(c5ccccc5)CC4)nccn3c2=O)cc1`, the values for the Inhibition in the assay on Klebsiella pneumoniae, with Candida albicans and in the assay on Cryptococcus neoformans were 14.33%, 4.36% and -9.25%, respectively.

For `COc1cccc(-n2ccn3c(SCC(=O)c4cccc(Cl)c4)nnc3c2=O)c1`, the Inhibition with Klebsiella pneumoniae is given as 6.31%; in the assay with Candida albicans, 2.28%; in the assay on Cryptococcus neoformans, -6.56%.

For the compound `Cc1cc(C)cc(N(Cc2ccc(Cl)cc2)S(=O)(=O)c2cccn3c(C)nnc23)c1`, the Inhibition in the assay with Klebsiella pneumoniae was 4.19%; in the assay on Candida albicans, 0.27%; in the assay with Cryptococcus neoformans, -8.23%.

`COc1ccccc1NC(=O)Cn1nc2c(SCc3ccc(Cl)cc3)nccn2c1=O`: the Inhibition in the assay on Klebsiella pneumoniae is on record as 9.59%; with Candida albicans, 1.74%; in the assay with Cryptococcus neoformans, -17.01%.

`Cc1ccc(Cn2c(=O)c3ccccc3n3c(=O)n(CC#N)nc23)cc1`: the values for the Inhibition in the assay with Klebsiella pneumoniae, with Candida albicans and in the assay on Cryptococcus neoformans were 6.47%, -0.23% and -25%, respectively.
